Laboratory results as given in PubChem BioAssay (Tox21).
“And” between values parts separate entries of the source, which are not always exact repeats. Equal entries are not always repeated. Records with an inconclusive call do not appear. The source made the active and inactive calls. Unless noted, calls come from the whole dose curve; as a rule, active = well fitted curve in the direction sought with a large enough effect in the repeat runs; inconclusive = weak or mixed curves; inactive = no such curve, though single readings can be large; an effect the other way counts as inactive or inconclusive.

How the values were obtained:
[1] = qHTS assay to identify small molecule agonists of the estrogen receptor alpha (ER-alpha) signaling pathway in the presence of an antagonist - cell viability counter screen (AID 1259386); conditions: VM7Luc4E2 viability, CellTiter-Fluor fluorescence, 22 h; series mostly up to 92.4 µM;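 note: cells exposed to compounds for 22 h at 37 °C before the viability read; nearly all actives have a fitted effect of over 30% in size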; note: potency is the fitted concentration of half-maximal effect
In short: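 Read-out: CellTiter-Fluor fluorescence after 1hr reagent incubation, measured in the same wells as the luciferase readout. VM7Luc4E2 cells were exposed to 15 compound concentrations with 10.0nM ICI-182,780 for 22hr at 37C.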

[2] = molecular target: Progesterone receptor (Homo sapiens) (UniProt P06401); assay: qHTS assay to identify small molecule antagonists of the progesterone receptor (PR) signaling pathway (AID 1346795; active = well fitted inhibition curve with a large enough effect in the signal ratio in the repeat runs, not every such curve was filed as active; the % refers to the signal ratio; note: potency is the fitted concentration of half-maximal effect); conditions: PR-UAS-bla HEK293T, beta-lactamase FRET ratio, 16 h; series mostly up to 92.4 µM
Chain of Progesterone receptor (Homo sapiens) (P06401 whole entry, looked up): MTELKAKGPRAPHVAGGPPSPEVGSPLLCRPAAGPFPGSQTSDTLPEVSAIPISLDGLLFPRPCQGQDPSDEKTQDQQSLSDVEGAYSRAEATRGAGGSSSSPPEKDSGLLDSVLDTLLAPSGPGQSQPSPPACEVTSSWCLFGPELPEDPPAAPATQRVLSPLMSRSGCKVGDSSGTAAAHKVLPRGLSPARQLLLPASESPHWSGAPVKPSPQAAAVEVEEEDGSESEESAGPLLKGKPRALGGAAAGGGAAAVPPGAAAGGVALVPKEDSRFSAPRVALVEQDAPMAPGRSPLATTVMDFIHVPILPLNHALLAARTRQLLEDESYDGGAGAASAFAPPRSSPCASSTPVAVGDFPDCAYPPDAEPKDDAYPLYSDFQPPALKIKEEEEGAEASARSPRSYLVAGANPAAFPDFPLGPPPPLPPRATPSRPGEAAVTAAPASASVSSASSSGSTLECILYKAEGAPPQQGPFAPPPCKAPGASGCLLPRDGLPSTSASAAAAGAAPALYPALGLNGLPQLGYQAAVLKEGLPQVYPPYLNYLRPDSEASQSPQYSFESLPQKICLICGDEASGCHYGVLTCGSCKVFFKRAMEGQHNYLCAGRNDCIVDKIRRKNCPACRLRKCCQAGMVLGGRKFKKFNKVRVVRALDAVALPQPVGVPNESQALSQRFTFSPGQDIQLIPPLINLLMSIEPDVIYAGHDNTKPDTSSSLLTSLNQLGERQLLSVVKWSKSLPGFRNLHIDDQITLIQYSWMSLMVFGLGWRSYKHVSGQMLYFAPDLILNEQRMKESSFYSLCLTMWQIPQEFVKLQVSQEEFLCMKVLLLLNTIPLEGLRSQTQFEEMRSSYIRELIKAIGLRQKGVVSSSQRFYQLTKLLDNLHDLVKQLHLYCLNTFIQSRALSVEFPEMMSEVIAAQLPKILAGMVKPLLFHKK
In short: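 Beta-lactamase reporter, HEK293T PR-UAS-bla line; 2% charcoal-stripped FBS; 6 hr pre-incubation, 37C/5% CO2. Compound + R5020 1 nM final, 16 hr. LiveBLAzer B/G FRET substrate, 2 hr RT; fluorescence intensity read.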

[3] = qHTS assay to identify small molecule antagonists of the progesterone receptor (PR) signaling pathway - cell viability counter screen (AID 1346798); conditions: PR-UAS-bla HEK293T viability, CellTiter-Glo luminescence, 16 h; series mostly up to 92.4 µM; note: nearly all actives have a fitted effect of over 50% in size
In short: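 Luminescence readout (CellTiter-Glo, 30 min, RT) of viability in PR-UAS-bla HEK293T cells exposed to compound and R5020 agonist for 16 hr at 37C, 5% CO2; run in the same wells as the beta-lactamase reporter read.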

[4] = qHTS assay to identify small molecule agonists of the progesterone receptor (PR) signaling pathway - cell viability counter screen (AID 1346799; calls by dose curve; note: nearly all actives have a fitted effect of over 45% in size; note: potency is the fitted concentration of half-maximal effect); conditions: PR-UAS-bla HEK293T viability, CellTiter-Glo luminescence, 16 h; series mostly up to 92.4 µM
In short: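 HEK293T PR-UAS-bla, 3,000 cells/well, 2% charcoal-stripped FBS; 6 h settle, compound 16 h at 37C/5% CO2; LiveBLAzer 2 h RT, then CellTiter-Glo 30 min RT, luminescence read.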

[5] = qHTS assay to identify small molecule antagonists of the TGF-beta/Smad signaling pathway - cell viability counter screen (AID 1346824); conditions: SBE-bla HEK293T viability, CellTiter-Glo luminescence; series mostly up to 76.8 µM; note: nearly all actives have a fitted effect of over 50% in size
In short: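 Cytotoxicity counter-screen run in the same wells as the beta-lactamase Smad reporter read: CellTiter-Glo luminescence after 30 min at room temperature. HEK 293T SBE-bla cells had 5 hr compound exposure at 37 C with TGF-beta1 (0.25 ng/mL stock).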

[6] = qHTS assay to identify small molecule agonists of the TGF-beta/Smad signaling pathway - cell viability counter screen (AID 1346829); conditions: SBE-bla HEK293T viability, CellTiter-Glo luminescence, 5 h; series mostly up to 76.8 µM; note: top concentration of the series differs between compounds; nearly all actives have a fitted effect of over 45% in size
In short: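 Cytotoxicity counter screen: CellTiter-Glo luminescence (30 min, room temperature) measured in the SBE-bla HEK 293T reporter wells after 5 hr compound treatment at 37 C and the 2 hr substrate step.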

[7] = qHTS assay to identify small molecule agonists of the TGF-beta/Smad signaling pathway (AID 1346859; active = well fitted activation curve with a large enough effect in the signal ratio in the repeat runs, not every such curve was filed as active; the % refers to the signal ratio); conditions: SBE-bla HEK293T, TGF-beta/Smad beta-lactamase reporter, 5 h; series mostly up to 76.8 µM
In short: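 Read-out: fluorescence at 460 and 530 nm (405 nm excitation) after a 2 hr room-temperature incubation with beta-lactamase FRET substrate. SBE-bla HEK 293T cells had been treated with test compounds for 5 hr at 37 C.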

[8] = molecular target: Thyrotropin-releasing hormone receptor (Homo sapiens) (UniProt P34981); assay: qHTS assay to identify small molecule antagonists of the thyrotropin-releasing hormone receptor (TRHR) signaling pathway (AID 1346877; active = well fitted inhibition curve with a large enough effect in the repeat runs, not every such curve was filed as active); conditions: TRHR-HEK293, TRH-induced calcium fluorescence, antagonist mode; series mostly up to 51.3 µM
Chain of Thyrotropin-releasing hormone receptor (Homo sapiens) (P34981 whole entry, looked up): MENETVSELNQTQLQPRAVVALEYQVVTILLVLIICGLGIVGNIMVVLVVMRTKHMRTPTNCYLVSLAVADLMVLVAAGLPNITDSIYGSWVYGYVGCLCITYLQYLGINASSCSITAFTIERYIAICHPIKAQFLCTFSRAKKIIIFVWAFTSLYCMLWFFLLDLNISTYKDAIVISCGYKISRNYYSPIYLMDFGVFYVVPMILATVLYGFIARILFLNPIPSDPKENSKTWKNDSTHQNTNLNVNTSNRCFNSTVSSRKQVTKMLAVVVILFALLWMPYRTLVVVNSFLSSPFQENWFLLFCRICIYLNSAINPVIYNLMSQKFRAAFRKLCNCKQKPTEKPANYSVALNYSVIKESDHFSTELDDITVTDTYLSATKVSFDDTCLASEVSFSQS
In short: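 HEK293/TRHR cells, 18 h, 37 °C; Ca2+ dye 2 h; cpd 5 min RT; TRH 1 nM final; fluorescence read 3 min, 1 s intervals; 15 concs, triplicate.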

[9] = molecular target: Thyrotropin-releasing hormone receptor (Homo sapiens) (UniProt P34981); assay: qHTS assay to identify small molecule agonists of the thyrotropin-releasing hormone receptor (TRHR) signaling pathway (AID 1346891; calls by dose curve;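 note: HEK293 cells expressing TRHR with calcium dye readout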); conditions: TRHR-HEK293 calcium fluorescence, agonist mode; series mostly up to 57.6 µM
In short: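 HEK293/TRHR cells, 1500 per well, 18 h 37 °C; Ca dye 2 h 37 °C; pin-tool compound addition (agonist mode); kinetic fluorescence 3 min, 1 s reads; 15 concentrations, triplicate.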

[10] = Human pregnane X receptor (PXR) small molecule agonists, qHTS cell viability counter screen (AID 1346977); conditions: PXR-Luc HepG2 viability, CellTiter-Fluor, 24 h; series mostly up to 92.4 µM; note: nearly all actives have a fitted effect of over 50% in size; note: potency is the fitted concentration of half-maximal effect
In short: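 Fluorescence read-out (CellTiter-Fluor) of viability in PXR-Luc HepG2 cells, multiplexed with the luciferase agonist read. Compounds in DMSO added after 5hr plating; 24hr total exposure at 37C, 5% CO2.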

[11] = Caspase-3/7 induction in HepG2 cells by small molecules, qHTS assay (AID 1346978); conditions: HepG2 caspase-3/7 activation, Caspase-Glo luminescence, 17 h; series mostly up to 92.4 µM; note: nearly all actives have a fitted effect of over 15% in size
In short: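 Caspase-3/7 induction was measured by Caspase-Glo 3/7 luminescence (30 min, room temperature) after a 17 hr compound exposure of wild-type HepG2 cells seeded at 2,000 per well and pre-incubated 5 hr.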

[12] = Caspase-3/7 induction in CHO-K1 cells by small molecules, qHTS cell viability counter screen (AID 1346979); conditions: CellTiter-Fluor fluorescence, 17 h; series mostly up to 92.4 µM; note: nearly all actives have a fitted effect of over 35% in size; note: potency is the fitted concentration of half-maximal effect
In short: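 CHO-K1 wt, 1,500 cells/well; 5hr pre-incubation 37C/5% CO2; compound pin transfer (DMSO); 16hr exposure; CellTiter-Fluor added, 1hr, fluorescence read.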

[13] = Caspase-3/7 induction in CHO-K1 cells by small molecules, qHTS assay (AID 1346980); conditions: CHO-K1 caspase-3/7 induction, Caspase-Glo luminescence, 17 h; series mostly up to 92.4 µM; note: nearly all actives have a fitted effect of over 15% in size
In short: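 Luminescent Caspase-Glo 3/7 read (30min, room temperature) quantified apoptosis induction. Cells were wild-type CHO-K1, treated with compound for 17hr at 37 C and 5% CO2.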

[14] = Caspase-3/7 induction in HepG2 cells by small molecules, qHTS cell viability counter screen (AID 1346981); conditions: CellTiter-Fluor fluorescence, 17 h; series mostly up to 92.4 µM; note: nearly all actives have a fitted effect of over 30% in size; note: potency is the fitted concentration of half-maximal effect
In short: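 Fluorescence read-out of live-cell protease activity (CellTiter-Fluor) after 1 hr with reagent. This was measured in the same wells as the caspase-3/7 luminescence, on HepG2 cells exposed to DMSO-dissolved compounds for 16 hr at 37 C.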

[15] = molecular target: Nuclear receptor subfamily 1 group I member 2 (Homo sapiens) (UniProt O75469); assay: Human pregnane X receptor (PXR) small molecule agonists, qHTS assay (AID 1346982); conditions: PXR-Luc HepG2, CYP3A4 luciferase reporter, 24 h; series mostly up to 92.4 µM; note: nearly all actives have a fitted effect of over 35% in size; note: potency is the fitted concentration of half-maximal effect
Chain of Nuclear receptor subfamily 1 group I member 2 (Homo sapiens) (O75469 whole entry, looked up): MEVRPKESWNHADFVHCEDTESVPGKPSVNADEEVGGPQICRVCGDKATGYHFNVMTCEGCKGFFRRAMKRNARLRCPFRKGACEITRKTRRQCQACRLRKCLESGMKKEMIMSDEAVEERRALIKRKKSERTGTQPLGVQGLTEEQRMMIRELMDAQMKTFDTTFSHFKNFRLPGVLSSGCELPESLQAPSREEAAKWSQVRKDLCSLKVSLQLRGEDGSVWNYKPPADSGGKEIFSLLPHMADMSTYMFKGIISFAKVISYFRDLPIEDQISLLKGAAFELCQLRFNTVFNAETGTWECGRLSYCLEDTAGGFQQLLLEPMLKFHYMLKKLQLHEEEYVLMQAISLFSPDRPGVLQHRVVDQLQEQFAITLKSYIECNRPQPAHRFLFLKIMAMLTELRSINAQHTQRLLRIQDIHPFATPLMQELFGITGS
In short: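 HepG2 PXR-Luc reporter line, 5% charcoal-stripped FBS; 5 hr pre-incubation, compound (DMSO) 24 hr at 37 C/5% CO2; ONE-Glo 30 min RT; luminescence read-out.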

[16] = molecular target: Cytochrome P450 2D6 (Homo sapiens) (UniProt P10635); assay: Cytochrome P450 Family 2 Subfamily D Member 6 (CYP2D6) small molecule antagonists: luciferase reporter qHTS assay (AID 1671196); conditions: P450-Glo CYP2D6 enzyme assay, luciferin luminescence, 1 h; series mostly up to 115 µM; note: nearly all actives have a fitted effect of over 50% in size; note: potency is the fitted concentration of half-maximal effect
Chain of Cytochrome P450 2D6 (Homo sapiens) (P10635 whole entry, looked up): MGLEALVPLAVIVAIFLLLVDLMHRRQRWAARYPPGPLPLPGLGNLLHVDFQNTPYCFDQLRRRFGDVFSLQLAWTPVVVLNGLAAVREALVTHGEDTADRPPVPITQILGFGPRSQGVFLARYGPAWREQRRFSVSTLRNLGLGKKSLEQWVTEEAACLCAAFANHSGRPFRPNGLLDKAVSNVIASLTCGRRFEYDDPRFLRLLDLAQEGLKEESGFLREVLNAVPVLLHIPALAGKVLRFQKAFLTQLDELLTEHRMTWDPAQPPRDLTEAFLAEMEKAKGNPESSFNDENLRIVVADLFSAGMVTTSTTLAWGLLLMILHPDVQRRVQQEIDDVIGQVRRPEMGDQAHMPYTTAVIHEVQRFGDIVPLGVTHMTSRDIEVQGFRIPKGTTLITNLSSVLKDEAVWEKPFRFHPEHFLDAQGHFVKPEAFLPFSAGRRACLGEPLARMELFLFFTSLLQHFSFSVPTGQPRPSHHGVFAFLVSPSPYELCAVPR
In short: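 Luminogenic proluciferin substrate, CYP2D6 enzyme; 10 min RT preincubation with compound, NADPH regeneration system added, 1 h RT. Stop/detection reagent, 20 min RT, luminescence read (RLU). Signal proportional to CYP activity.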

[17] = molecular target: Progesterone receptor (Homo sapiens) (UniProt P06401); assay: qHTS assay to identify small molecule agonists of the progesterone receptor (PR) signaling pathway (AID 1346784; calls by dose curve; note: nearly all actives have a fitted effect of over 30% in size); conditions: PR-UAS-bla HEK293T, beta-lactamase FRET ratio, 16 h; series mostly up to 92.4 µM
In short: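 HEK 293T PR-UAS-bla reporter cells, 2% charcoal-stripped FBS; 6 hr settle at 37C/5% CO2, compound (DMSO) 16 hr, LiveBLAzer B/G FRET substrate 2 hr RT, fluorescence intensity read.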

[18] = molecular target: Nuclear receptor subfamily 1 group I member 2 (Rattus norvegicus) (UniProt Q9R1A7); assay: Rat pregnane X receptor (rPXR) activation by small molecules, qHTS assay (AID 1346983); conditions: rPXR luciferase reporter cells, One-Glo luminescence, 24 h; stronger effect = higher value; note: nearly all actives have a fitted effect of over 20% in size
Chain of Nuclear receptor subfamily 1 group I member 2 (Rattus norvegicus) (Q9R1A7 whole entry, looked up): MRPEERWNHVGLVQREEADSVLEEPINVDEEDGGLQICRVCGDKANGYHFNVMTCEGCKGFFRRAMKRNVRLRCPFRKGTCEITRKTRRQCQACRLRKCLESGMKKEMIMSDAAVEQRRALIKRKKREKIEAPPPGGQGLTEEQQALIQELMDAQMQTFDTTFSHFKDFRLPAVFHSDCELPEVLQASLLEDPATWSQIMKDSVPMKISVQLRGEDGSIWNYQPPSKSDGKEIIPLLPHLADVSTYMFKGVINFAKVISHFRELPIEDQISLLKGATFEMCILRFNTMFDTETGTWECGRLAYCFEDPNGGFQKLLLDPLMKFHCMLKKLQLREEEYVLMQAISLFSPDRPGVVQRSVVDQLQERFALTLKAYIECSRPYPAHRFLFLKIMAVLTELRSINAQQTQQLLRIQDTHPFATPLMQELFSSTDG
In short: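 Luminescent readout (One-Glo luciferase, 30 min room temperature) followed 24 hr compound treatment at 37 C of rPXR cells plated 2,000 per well and preincubated 5hr; qHTS format with compounds delivered in DMSO.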

[19] = molecular target: Nuclear receptor subfamily 1 group I member 2 (Homo sapiens) (UniProt O75469); assay: Human pregnane X receptor (PXR) activation by small molecules, qHTS assay (AID 1346985); conditions: DPX-2 HepG2 CYP3A4-luciferase, 24 h; series mostly up to 38.3 µM; note: nearly all actives have a fitted effect of over 40% in size; note: potency is the fitted concentration of half-maximal effect
In short: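 DPX-2 cells (HepG2 co-transfected with a PXR response element and a CYP3A4-promoter luciferase construct) were seeded at 2,000 per well, rested 5 hr at 37C, then exposed to DMSO-dissolved compounds for 24 hr. Activation was read as luciferase luminescence.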

[20] = molecular target: Cytochrome P450 2C19 (Homo sapiens) (UniProt P33261); assay: Cytochrome P450 Family 2 Subfamily C Member 19 (CYP2C19) small molecule antagonists: luciferase reporter qHTS assay (AID 1671197); conditions: P450-Glo CYP2C19 enzyme, luciferin luminescence, 1 h; series mostly up to 115 µM; note: nearly all actives have a fitted effect of over 65% in size; note: potency is the fitted concentration of half-maximal effect
Chain of Cytochrome P450 2C19 (Homo sapiens) (P33261 whole entry, looked up): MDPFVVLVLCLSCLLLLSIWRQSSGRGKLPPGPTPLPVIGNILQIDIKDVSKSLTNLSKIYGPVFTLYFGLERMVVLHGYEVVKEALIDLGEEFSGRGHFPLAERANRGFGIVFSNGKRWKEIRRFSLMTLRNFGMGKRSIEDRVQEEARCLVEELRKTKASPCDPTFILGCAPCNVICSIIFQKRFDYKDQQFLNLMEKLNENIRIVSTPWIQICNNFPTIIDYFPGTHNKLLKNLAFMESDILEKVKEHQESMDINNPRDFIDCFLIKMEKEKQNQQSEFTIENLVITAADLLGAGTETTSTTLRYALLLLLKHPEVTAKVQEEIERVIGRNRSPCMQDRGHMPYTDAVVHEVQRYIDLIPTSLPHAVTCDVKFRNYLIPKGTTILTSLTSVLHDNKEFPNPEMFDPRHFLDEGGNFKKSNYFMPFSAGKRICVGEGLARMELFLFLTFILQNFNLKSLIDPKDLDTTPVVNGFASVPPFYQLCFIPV
In short: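 Luminescent readout of CYP2C19 activity: luciferin product detected 20 min after adding detection reagent. Before that, compound and enzyme-substrate mix preincubated 10 min at room temperature; NADPH-regenerating system started a 1 h, 37C reaction. Ketoconazole as positive control.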
% is set by controls: 0 for no effect and ±100 for the full control effect.

CCOC(=O)C(C)C(C)=O (stereo not given)
inactive: Potency [1] | Potency [2] | Potency [3] | Potency [4] | Potency [5] | Potency [6] | outcome [7] | Potency [8] | Potency [9] | Potency [10] | Potency [11] | Potency [12] | Potency [13] | Potency [14] | Potency [15] | Potency [16]

O
inactive: Potency [1] | Potency [2] | Potency [3] | Potency [4] | Potency [5] | Potency [6] | outcome [7] | Potency [8] | Potency [9] | Potency [10] | Potency [11] | Potency [12] | Potency [13] | Potency [14]

CCC(C)(C)C(=O)O[C@H]1C[C@@H](C)C=C2C=C[C@H](C)[C@H](CC[C@@H]3C[C@@H](O)CC(=O)O3)[C@H]21
inactive: Potency [1] | Potency [17] | Potency [3] | Potency [5] | Potency [6] | outcome [7] | Potency [8] | Potency [9] | Potency [11] | Potency [12]

Oc1ccc(Cl)cc1Cc1cc(Cl)ccc1O
active: Potency [1] 43.3 µM | Potency [2] 15.6 µM and 15.4 µM and 18.8 µM | Potency [4] 69.8 µM | Potency [10] 35.5 µM and 30.6 µM and 16.8 µM | Potency [12] 44.1 µM and 38.6 µM and 29.8 µM | Potency [14] 55.5 µM | Potency [15] 22.1 µM and 27.3 µM | Potency [20] 3.62 µM and 2.83 µM and 3.09 µM
inactive: Potency [3] | Potency [6] | outcome [7] | Potency [8] | Potency [9] | Potency [11] | Potency [13] | max activation [18] -2.03% | Potency [19]

CCCCCCCCCCCCCCCCCl
inactive: activity change, negative = cytotoxicity [1] -1.56% [at 19 µM] | activity change, negative = inhibition [2] 4.71% [at 18.9 µM] | activity change, negative = cytotoxicity [3] -2.11% [at 18.9 µM] | viability change, negative = cytotoxic [5] 1.48% [at 15.8 µM] | activity change, negative = cytotoxicity [6] 1.73% [at 15.8 µM] | activation [7] 0.675% [at 15.8 µM] | activity, negative = inhibition [8] 3.5% [at 10.5 µM] | activation [9] -0.271% [at 11.8 µM] | activity change, negative = cytotoxicity [10] 0.261% [at 19 µM] | caspase activation [11] -0.588% [at 19 µM] | activity change, negative = cytotoxicity [12] -2.27% [at 19 µM] | caspase-3/7 activation [13] -1.24% [at 19 µM] | activity change, negative = cytotoxicity [14] -0.832% [at 19 µM] | activation [15] -2.47% [at 19 µM] | activity change, negative = inhibition [16] 0.322% [at 23.6 µM] | activity change, negative = inhibition [20] -0.542% [at 23.6 µM]

NNCCc1ccccc1
inactive: Potency [1] | Potency [2] | Potency [3] | Potency [4] | Potency [5] | Potency [6] | outcome [7] | Potency [8] | Potency [9] | Potency [10] | Potency [11] | Potency [12] | Potency [13] | Potency [14]
active: Potency [15] 27.4 µM and 26.6 µM | Potency [19] 12.6 µM | Potency [16] 2.25 µM and 12.3 µM
